Results reported in PubChem BioAssay (EPA / NIEHS).
Active and inactive are the calls of the source. How the source made its calls: active means hit-call score of the fitted dose curve at least 0.9, where 1 is the maximum; inactive means score below 0.9.

Assays:
Conditions in all cases: mRNA level, 48 h; actives raise or lower the signal
CYP2C9 (gene 1559) = assay: LTEA_HepaRG_CYP2C9: Life Technologies and Expression Analysis (LTEA) Assay for CYP2C9 using HepaRG (AID 2283484)
How it was run: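 CYP2C9 transcript level, quantified by TaqMan qRT-PCR against three housekeeping genes, was fitted bidirectionally relative to 0.5% DMSO. HepaRG cultures were treated 48 h, in duplicate, at eight half-log concentrations topping at 100 uM.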

CYP2E1 (gene 1571) = assay: LTEA_HepaRG_CYP2E1: Life Technologies and Expression Analysis (LTEA) Assay for CYP2E1 using HepaRG (AID 2283485)
How it was run: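 CYP2E1 transcript measured by Fluidigm qRT-PCR against three housekeeping genes in human HepaRG cells treated 48 h (top 100 uM, half-log steps, 0.5% DMSO vehicle). Gain or loss fitted relative to DMSO baseline.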

CYP4A11 (gene 1579) = assay: LTEA_HepaRG_CYP4A11: Life Technologies and Expression Analysis (LTEA) Assay for CYP4A11 using HepaRG (AID 2283486)
How it was run: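 Differentiated HepaRG cells, serum-free induction medium, exposed 48 h in duplicate to 8-point half-log series from 100 uM in 0.5% DMSO. CYP4A11 mRNA measured by qRT-PCR, normalized to ACTB, GAPDH, POLR2A; bidirectional fit versus DMSO.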

[1] = read-out: Cytochrome P450 3A4 (Homo sapiens) (UniProt P08684); assay: LTEA_HepaRG_CYP3A4: Life Technologies and Expression Analysis (LTEA) Assay for CYP3A4 using HepaRG (AID 2283487)
How it was run: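 HepaRG, 48 h exposure, 8-pt CRC from 100 uM (half-log), 0.5% DMSO, duplicates; serum-free induction medium. Readout: CYP3A4 mRNA, qRT-PCR, ACTB/GAPDH/POLR2A normalization. Bidirectional fit vs DMSO.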

[2] = read-out: DNA damage-inducible transcript 3 (DDIT3), DDIT3 (gene 1649); assay: LTEA_HepaRG_DDIT3: Life Technologies and Expression Analysis (LTEA) Assay for DNA damage-inducible transcript 3 (DDIT3) using HepaRG (AID 2283488)
How it was run: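 DDIT3 transcript was quantified by qRT-PCR with ACTB/GAPDH/POLR2A normalization after 48 h chemical treatment of differentiated HepaRG cells in 0.5% DMSO. Dosing was eight-point, half-log, top 100 uM, duplicate wells. Curves fitted bidirectionally versus DMSO.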

[3] = read-out: Early growth response protein 1 (EGR1) transcription factor, EGR1 (gene 1958); assay: LTEA_HepaRG_EGR1: Life Technologies and Expression Analysis (LTEA) Assay for Early growth response protein 1 (EGR1) transcription factor using HepaRG (AID 2283490)
How it was run: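 EGR1 transcript levels quantified by qRT-PCR (Fluidigm arrays) against three housekeeping genes after 48 h chemical exposure of HepaRG cells. Eight-point half-log series topping at 100 uM, 0.5% DMSO vehicle, analyzed for gain or loss.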

[4] = read-out: Ezrin (EZR), EZR (gene 7430); assay: LTEA_HepaRG_EZR: Life Technologies and Expression Analysis (LTEA) Assay for Ezrin (EZR) using HepaRG (AID 2283491)
How it was run: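 Read-out is EZR transcript level by qRT-PCR, normalized to three housekeeping genes and fitted bidirectionally against the DMSO control. Human HepaRG cells received test chemicals for 48 h at eight half-log concentrations up to 100 uM in 0.5% DMSO.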

[5] = read-out: Cytochrome P450 3A7 (Homo sapiens) (UniProt P24462); assay: LTEA_HepaRG_CYP3A7: Life Technologies and Expression Analysis (LTEA) Assay for CYP3A7 using HepaRG (AID 2283492)
How it was run: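 HepaRG cells plated 48 h, then dosed in serum-free induction medium for 48 h at 8 concentrations (top 100 uM, half-log steps, 0.5% DMSO). CYP3A7 mRNA by qRT-PCR, normalised to ACTB/GAPDH/POLR2A; bidirectional fit versus DMSO.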

CYP3A5 (gene 1577) = assay: LTEA_HepaRG_CYP3A5: Life Technologies and Expression Analysis (LTEA) Assay for CYP3A5 using HepaRG (AID 2283493)
How it was run: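 mRNA levels were quantified by qRT-PCR on Fluidigm arrays and normalized to three housekeeping genes. Differentiated HepaRG cells received 48 h exposure (top 100 uM, half-log steps, 0.5% DMSO vehicle, duplicate); bidirectional fitting versus DMSO.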

[6] = read-out: Fatty Acid-Binding Protein 1 (FABP1), FABP1 (gene 2168); assay: LTEA_HepaRG_FABP1: Life Technologies and Expression Analysis (LTEA) Assay for Fatty Acid-Binding Protein 1 (FABP1) using HepaRG (AID 2283494)
How it was run: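 FABP1 expression by TaqMan qRT-PCR, normalised to three housekeeping genes, in HepaRG cells after 48 h chemical treatment. Eight-point half-log series topping at 100 uM in 0.5% DMSO, duplicates; gain or loss fitted relative to vehicle.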

[7] = read-out: Cytochrome P450 4A22 (Homo sapiens) (UniProt Q5TCH4); assay: LTEA_HepaRG_CYP4A22: Life Technologies and Expression Analysis (LTEA) Assay for Cytochrome P450 4A22 (CYP4A22) using HepaRG (AID 2283495)
How it was run: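 qRT-PCR of CYP4A22 mRNA (Fluidigm TaqMan, normalized to three housekeeping genes) after 48 h chemical exposure of HepaRG cells; 8-point half-log series, top 100 uM, 0.5% DMSO vehicle. Bidirectional curve fitting vs DMSO baseline.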

[8] = read-out: Cytochrome P450 7A1 (Homo sapiens) (UniProt P22680); assay: LTEA_HepaRG_CYP7A1: Life Technologies and Expression Analysis (LTEA) Assay for Cytochrome P450 7A1 (CYP7A1) using HepaRG (AID 2283496)
How it was run: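 HepaRG, 48 h exposure, 8-pt half-log series from 100 uM, 0.5% DMSO vehicle, duplicates. Readout: TaqMan qRT-PCR mRNA vs three housekeeping genes; bidirectional curve fit against DMSO baseline.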

[9] = read-out: Glutathione S-Transferase (GSTA2), GSTA2 (gene 2939); assay: LTEA_HepaRG_GSTA2: Life Technologies and Expression Analysis (LTEA) Assay for Glutathione S-Transferase (GSTA2) using HepaRG (AID 2283497)
How it was run: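 GSTA2 transcript levels came from Fluidigm TaqMan qRT-PCR normalized to three housekeeping genes, fitted in both directions against DMSO. HepaRG cultures received chemicals for 48 h in serum-free induction medium (0.5% DMSO), 8 half-log concentrations up to 100 uM, duplicate.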

[10] = read-out: Glutamate-cysteine ligase catalytic (GCLC), GCLC (gene 2729); assay: LTEA_HepaRG_GCLC: Life Technologies and Expression Analysis (LTEA) Assay for Glutamate-cysteine ligase catalytic (GCLC) using HepaRG (AID 2283498)
How it was run: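 Expression by TaqMan qRT-PCR, normalized to three housekeeping genes (ACTB, GAPDH, POLR2A), with up- or down-regulation fitted against DMSO. HepaRG cells dosed in duplicate for 48 h with 8 half-log concentrations up to 100 uM, vehicle 0.5% DMSO.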

[11] = read-out: growth arrest and DNA damage 45 (GADD45G), GADD45G (gene 10912); assay: LTEA_HepaRG_GADD45G: Life Technologies and Expression Analysis (LTEA) Assay for growth arrest and DNA damage 45 (GADD45G) using HepaRG (AID 2283499)
How it was run: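 Differentiated human HepaRG cells in serum-free induction medium were exposed for 48 h to 8 half-log concentrations up to 100 uM in 0.5% DMSO, in duplicate. GADD45G mRNA was measured by TaqMan qRT-PCR, normalised to ACTB, GAPDH and POLR2A, and fitted bidirectionally against DMSO.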

[12] = read-out: Glutamate-cysteine ligase regulatory (GCLM), GCLM (gene 2730); assay: LTEA_HepaRG_GCLM: Life Technologies and Expression Analysis (LTEA) Assay for Glutamate-cysteine ligase regulatory (GCLM) using HepaRG (AID 2283500)
How it was run: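 GCLM expression quantified by qRT-PCR, normalized to three housekeeping genes, after 48 h chemical treatment of HepaRG cells in duplicate at 8 concentrations (top 100 uM, half-log steps, 0.5% DMSO). Changes fitted both directions against vehicle.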

[13] = read-out: Glutathione S-transferase M3 (GSTM3), GSTM3 (gene 2947); assay: LTEA_HepaRG_GSTM3: Life Technologies and Expression Analysis (LTEA) Assay for Glutathione S-transferase M3 (GSTM3) using HepaRG (AID 2283501)
How it was run: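 Differentiated HepaRG cells in serum-free induction medium were exposed in duplicate for 48 h to 8 half-log concentrations up to 100 uM in 0.5% DMSO. GSTM3 mRNA was measured by TaqMan qRT-PCR, normalized to ACTB/GAPDH/POLR2A, and fitted bidirectionally versus DMSO.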

[14] = read-out: Heat shock 70 kDa protein 1 (HSPA1A), gene 3303; assay: LTEA_HepaRG_HSPA1A: Life Technologies and Expression Analysis (LTEA) Assay for Heat shock 70 kDa protein 1 (HSPA1A) using HepaRG (AID 2283502)
How it was run: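 HSPA1A expression measured by qRT-PCR with ACTB/GAPDH/POLR2A normalization; curves fitted in both directions relative to DMSO vehicle. Exposure: 48 h in HepaRG cells, duplicate 8-point half-log series from 100 uM, 0.5% DMSO, serum-free induction medium.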

[15] = read-out: Hypoxia-inducible factor 1-alpha (Homo sapiens) (UniProt Q16665); assay: LTEA_HepaRG_HIF1A: Life Technologies and Expression Analysis (LTEA) Assay for Hypoxia-inducible factor 1 (HIF1A) Trancription factor using HepaRG (AID 2283503)
How it was run: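 HIF1A transcript level read by qRT-PCR (ACTB, GAPDH, POLR2A normalization) after 48 h chemical exposure of HepaRG cultures. Eight half-log concentrations, top 100 uM, 0.5% DMSO vehicle, duplicates; bidirectional curve fit against DMSO baseline.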

Measured: AC50

Hypoxia-inducible factor 1-alpha (Homo sapiens), sequence (Q16665 whole entry, looked up): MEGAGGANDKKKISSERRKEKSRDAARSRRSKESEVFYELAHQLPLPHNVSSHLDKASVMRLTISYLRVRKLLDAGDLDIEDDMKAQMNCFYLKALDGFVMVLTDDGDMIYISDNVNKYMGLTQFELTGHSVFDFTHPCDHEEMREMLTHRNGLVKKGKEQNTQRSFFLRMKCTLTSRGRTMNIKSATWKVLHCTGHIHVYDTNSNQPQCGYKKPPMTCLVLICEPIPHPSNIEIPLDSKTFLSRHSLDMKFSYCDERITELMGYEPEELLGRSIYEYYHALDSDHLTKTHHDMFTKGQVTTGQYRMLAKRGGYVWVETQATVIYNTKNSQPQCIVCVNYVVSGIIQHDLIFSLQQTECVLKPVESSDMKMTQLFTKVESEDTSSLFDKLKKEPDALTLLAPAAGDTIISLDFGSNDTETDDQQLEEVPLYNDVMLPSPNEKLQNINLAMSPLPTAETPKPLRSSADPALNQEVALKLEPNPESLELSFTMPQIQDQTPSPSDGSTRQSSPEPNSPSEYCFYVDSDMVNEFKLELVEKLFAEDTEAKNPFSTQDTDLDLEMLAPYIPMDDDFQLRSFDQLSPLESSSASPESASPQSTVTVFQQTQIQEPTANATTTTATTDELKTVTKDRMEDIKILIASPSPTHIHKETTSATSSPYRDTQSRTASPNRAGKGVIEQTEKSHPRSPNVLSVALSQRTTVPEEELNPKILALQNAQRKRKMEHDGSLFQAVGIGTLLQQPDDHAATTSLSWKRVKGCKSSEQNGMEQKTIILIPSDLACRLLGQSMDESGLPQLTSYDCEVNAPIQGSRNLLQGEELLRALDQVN
Cytochrome P450 3A4 (Homo sapiens), sequence (P08684 whole entry, looked up): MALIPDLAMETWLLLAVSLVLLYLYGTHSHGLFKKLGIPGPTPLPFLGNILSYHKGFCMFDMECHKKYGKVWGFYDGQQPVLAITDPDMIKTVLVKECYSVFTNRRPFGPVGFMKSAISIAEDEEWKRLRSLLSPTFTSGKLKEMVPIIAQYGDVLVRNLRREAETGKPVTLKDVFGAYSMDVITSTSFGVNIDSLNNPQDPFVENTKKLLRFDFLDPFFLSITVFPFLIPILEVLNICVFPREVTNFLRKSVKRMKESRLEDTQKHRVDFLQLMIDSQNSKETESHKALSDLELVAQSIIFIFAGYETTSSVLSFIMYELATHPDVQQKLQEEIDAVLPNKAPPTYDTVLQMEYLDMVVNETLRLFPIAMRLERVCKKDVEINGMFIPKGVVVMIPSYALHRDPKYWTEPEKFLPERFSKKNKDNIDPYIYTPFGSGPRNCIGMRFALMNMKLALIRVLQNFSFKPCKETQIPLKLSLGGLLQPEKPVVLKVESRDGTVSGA
Cytochrome P450 3A7 (Homo sapiens), sequence (P24462 whole entry, looked up): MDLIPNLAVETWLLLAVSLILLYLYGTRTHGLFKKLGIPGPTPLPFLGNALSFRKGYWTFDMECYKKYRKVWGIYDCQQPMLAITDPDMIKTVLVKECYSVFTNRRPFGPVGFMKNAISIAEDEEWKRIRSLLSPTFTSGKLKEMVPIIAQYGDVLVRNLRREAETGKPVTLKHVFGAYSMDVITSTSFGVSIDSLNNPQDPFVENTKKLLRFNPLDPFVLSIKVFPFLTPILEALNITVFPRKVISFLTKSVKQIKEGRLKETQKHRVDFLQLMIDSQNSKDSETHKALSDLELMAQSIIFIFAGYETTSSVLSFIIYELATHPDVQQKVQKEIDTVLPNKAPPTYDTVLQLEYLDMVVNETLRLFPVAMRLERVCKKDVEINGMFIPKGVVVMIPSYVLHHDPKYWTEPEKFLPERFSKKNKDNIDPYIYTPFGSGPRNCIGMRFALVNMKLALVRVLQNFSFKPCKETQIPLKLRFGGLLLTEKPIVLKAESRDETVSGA

CCCCOC(=O)c1ccccc1C(=O)O
active: [5] 12.7 µM
inactive: all other assays above

CC1(C(=O)Nc2ccc(O)c(Cl)c2Cl)CCCCC1
active: [1] 21.4 µM
inactive: all other assays above
